# Hit rate of the full screen: of about 13,000 compounds, about 3,200 (25%) showed an effect of 50% or more. The list shows a part of the results.
# Tested on: P. falciparum stage V gametocytes
# Set-up: BacTiter-Glo ATP luminescence viability of purified stage V gametocytes in 384-well plates, per cent inhibition versus DMSO
# Settings: 48 h, 5 µM; inhibitor
row,SMILES,% Inhibition [%]
1,Cn1c(/C=C/C(=O)NC2CCC(CCN3CCc4ccc(C#N)cc4CC3)CC2)cc2ccccc21 (stereo not shown) [TCMDC-139683],-68.7
2,Oc1ccc(CCNCCCCCNCCCc2ccc(Cl)cc2)cc1O [TCMDC-131279],112.4
3,Cc1cccc2nc(-c3ccc(-c4ccc(CN5CCN(CC6CCCN(C)C6)CC5)cc4)s3)[nH]c12.O=C(O)C(F)(F)F (stereo not drawn) [TCMDC-133899],90.54
4,CC(C)(C)c1ccc2nc(-c3ccc(/C=C/C(=O)NCc4cccc(C(F)(F)F)c4)cc3)[nH]c2c1 [TCMDC-140458],-22.76
5,CN(C(=O)/C=C/c1cc(C(F)(F)F)ccc1F)C1CCN(CCCCCNC(=O)/C=C/c2ccc(Cl)c(Cl)c2)C1 (stereo not shown) [TCMDC-139997],27.91
6,O=S(=O)(Nc1cccc(CCN2CCC(N3CCCCC3)CC2)c1)c1ccc2c(c1)OCCO2 [TCMDC-134067],55.86
7,COc1cc(F)c2ncc(Cl)c(CCN3CCC(NCc4ccc5c(n4)NC(=O)CO5)CC3)c2c1 [TCMDC-135621],-16.17
8,Cc1cc(NCCCCCCNc2cc(C)nc3c(C)cccc23)c2cccc(C)c2n1 [TCMDC-125702],114
9,CCS(=O)(=O)c1ccc(/C(=N/OC)c2ccc[nH]2)cc1 [TCMDC-139022],-5.005
10,COc1ccc2nccc([C@@H](O)CN3CCC(NC(=O)C(c4cc5ccccc5o4)N4CCN(c5ccccc5OC)CC4)CC3)c2c1 (stereo partly shown) [TCMDC-140991],13.75
11,COc1ccc(NC(=O)/C=C/c2ccccc2Cl)cc1OCCN1CCC(NCc2ccccc2)CC1 [TCMDC-140746],-31.11
12,CN(Cc1ccc(NC(=O)NC2CCN(C(=O)/C=C/c3ccc(Cl)c(Cl)c3)CC2)cc1)C1CCOCC1 [TCMDC-140523],15.53
13,O=C1OC(c2ccccc2)(c2ccccn2)CN1C1CCN(Cc2cccn2-c2ccc(Cl)cc2)CC1 (stereo not shown) [TCMDC-134418],32.68
14,Cc1cc(N[C@@H](CC(C)C)C(=O)NCCc2ccccc2)nc(NCCc2ccc(F)cc2)n1 [TCMDC-134796],48.22
15,CCCC(=O)Nc1ccc(OCCCN(Cc2cccc(C(F)(F)F)c2)c2ccc(C#N)c(C(F)(F)F)c2)cc1 [TCMDC-135666],6.029
16,COc1cc(Cc2cnc(N)nc2N)cc(OCCCCC2NC(=O)NC2=O)c1OC (stereo not shown) [TCMDC-137299],4.359
17,CC1CN(c2cnn(Cc3ccc(NC(=O)Nc4ccc(-c5ccccc5)cc4)cc3)c(=O)c2Cl)CC(C)N1 (stereo not shown) [TCMDC-141940],80.37
18,Cn1nccc1C(=O)NCCNCc1ccc(-c2ccc(-c3nc4cc(F)ccc4[nH]3)cc2)cc1.O=C(O)C(F)(F)F [TCMDC-133012],-30.72
19,CCOC(=O)C1=C(C)NC(Cn2ccnc2)=C(C(=O)OCC)C1c1ccc(C(C)(C)C)cc1 (stereo not drawn) [TCMDC-138170],12.53
20,COC(=O)c1ccc2nc(-c3ccc(/C=C/C(=O)NC4CCN(Cc5ccccc5)CC4)cc3)[nH]c2c1 [TCMDC-140446],84.95
21,CCc1nonc1NC(=O)c1oc2c(C)c(C)ccc2c1C [TCMDC-123827],4.304
22,CCc1cc(NC2CCN(C)CC2)nc(Nc2ccc(C)cc2)n1 [TCMDC-133996],57.8

row,SMILES,% Inhibition [%]
1,Cc1cc(N(C)CCCN(C)C)nc(Nc2ccc(Br)cc2)n1 [TCMDC-136888],36.7
2,CC1CN(c2ccc(NC(=O)c3ccsc3)cc2C(=O)N2CCN(Cc3ccc(C(C)(C)C)cc3)CC2)CC(C)O1 (stereo not shown) [TCMDC-139281],17.04
3,Cc1ncccc1C(=O)Nc1cccc(-c2cccc(-c3nc4c(C)cccc4[nH]3)c2)c1 [TCMDC-136861],-23.88
4,O=C(NC1CCN(Cc2ccccc2)CC1)c1ccc(-c2nc3cc(Cl)c(F)cc3[nH]2)s1 [TCMDC-140100],2.226
5,CCCCN(C)CC#Cc1ccc2[nH]c(C)c(Cl)c(=O)c2c1 [TCMDC-136185],85.15
6,CC(=O)Nc1cccc(Nc2c3ccccc3nc3ccccc23)c1 [TCMDC-123741],-71.42
7,CCc1c(CCNCCCCCCNCCc2ccc(OC)c(OC)c2C)ccc(OC)c1OC [TCMDC-132051],107.2
8,Nc1ccc(-c2cnc3[nH]cc(-c4ccc(C(=O)O)cc4)c3c2)cn1 [TCMDC-136383],1.916
9,Cl.OCCNc1nc(Nc2ccccc2)nc2ccccc12 [TCMDC-123749],91.01
10,Cc1ccn2c(N(Cc3ccccc3)C(=O)c3ccc(Cl)c(Cl)c3)c(-c3ccccc3)nc2c1 [TCMDC-141396],-15.83
11,O=S(=O)(c1ccc(Cl)cc1Cl)N1CCCCC(c2ccc(C(F)(F)F)cc2)=N1 [TCMDC-134536],0.9055
12,CC1CCN(CCCNc2ccc(C(=O)Nc3ccc(C(F)(F)F)cc3)cc2[N+](=O)[O-])CC1 [TCMDC-125683],88.85
13,O=C(Nc1cccc(-c2nn3ccccc3c2-c2ccnc(Nc3cccc(F)c3)n2)c1)c1c(F)ccc(F)c1Cl [TCMDC-135830],19.22
14,O=C(Nc1cccc(OCCN2CCCC2)c1)Nc1ccc(Cl)c(Cl)c1 [TCMDC-139540],28.24
15,Nc1nc(N)c2c(ccc3nn(S(=O)(=O)N4CCCC4)cc32)n1 [TCMDC-137854],1.328
16,COCCNCc1cccc(-c2cccc(CN(C(=O)Nc3ccccc3)C3CCN(Cc4ccccc4)CC3)c2)c1 [TCMDC-140586],56.29
17,COc1ccc(NC(=O)/C=C/c2ccccc2Cl)cc1OCCN1CCC(Cc2cc3ccccc3[nH]2)CC1 [TCMDC-140920],-36.18
18,O=[N+]([O-])c1cccc(CNCC2CCN(Cc3ccc(Cl)c(Cl)c3)CC2)c1 [TCMDC-141206],3.652
19,N#Cc1ccc(-c2nc(CO)c(C(=O)NCCCCN3CCC(c4ccc5c(c4OCC(N)=O)CCCC5)CC3)s2)cc1 [TCMDC-138872],-1.012
20,Cc1cnc(Nc2ccccc2)nc1N[C@@H](CCCN)C(=O)Nc1ccccc1 [TCMDC-134915],85.94
21,CCn1ccc2c(N3CCCCS3(=O)=O)cc(C(=O)N[C@@H](Cc3ccccc3)[C@H](O)CNC(C)(C)c3cccc(C(F)(F)F)c3)cc21 [TCMDC-135317],87.8
